Data on 24 molecules can be found in PubChem BioAssay (NCATS).

Each structure is given as a SMILES string. Records with an inconclusive call do not appear. Where a call stands in place of a potency, no number is given. Calls of active or inactive are those of the source. The call rests on the fitted dose curve; tested in HEK293 reporter line.
Potency means the concentration at half of the fitted maximal effect.

The test can be described thus: qHTS for Inhibitors of the Functional Ribonucleoprotein Complex (vRNP) of Lassa (LASV) Arenavirus: LASV Primary Screen - GLuc reporter signal (AID 1347082). Further: nearly all actives have a fitted effect of over 60% in size. The note with it: LASV minigenome vRNP, Gaussia luciferase reporter; series mostly up to 57.5 µM.
Turning to `CCCN(CCC)c1c([N+](=O)[O-])cc(S(N)(=O)=O)cc1[N+](=O)[O-]`, the Potency result was “inactive”. Take `O=c1cccc2n1CC1CNC[C@H]2C1`: the Potency entry was “inactive”. Next, `O=C(O)c1ccc(-c2cc3cccnc3c(-c3ccc4nonc4c3)n2)cc1`: “inactive”. Next, `CN(C)c1ccc(Nc2nc(N)n(C(=O)c3c(F)cccc3F)n2)cc1`: “inactive”; `O=[N+]([O-])c1cc([N+](=O)[O-])c2ccccc2c1`: “inactive”; `O=[N+]([O-])c1c2ccccc2cc2ccccc12`: “inactive”. `Nc1nc(-c2nn(Cc3ccccc3F)c3ncccc23)nc(N)c1N1CCOCC1`: the Potency entry was “inactive”.

`Cn1cc(-c2ccc3nnc(Sc4ccc5ncccc5c4)n3n2)cn1`: the Potency entry is “inactive”. In the case of `Cc1ccccc1-n1c(Cn2cnc3c(N)ncnc32)nc2cccc(C)c2c1=O`, the Potency was 8.63 µM (active). In the case of `CC(=Cc1csc(C)n1)[C@@H]1C[C@H]2O[C@]2(C)CCC[C@H](C)[C@@H](O)[C@@H](C)C(=O)C(C)(C)[C@@H](O)CC(=O)O1`, the Potency result is “inactive”. In the case of `Nc1cc(C(F)(F)F)c(-c2cc(N3CCOCC3)nc(N3CCOCC3)n2)cn1`, the Potency was 1.93 µM (active). `CC(C)[C@]12O[C@@H]1[C@@H]1O[C@]13[C@]1(O[C@H]1C[C@@H]1C4=C(CC[C@@]13C)C(=O)OC4)[C@H]2O`: the Potency result was “inactive”. Take `CCc1c(C(=O)C(N)=O)c2c(OCC(=O)O)cccc2n1Cc1ccccc1`: the Potency entry was “inactive”. Take `CC[C@H](CO)Nc1nc(NCc2ccccc2)c2ncn(C(C)C)c2n1`: the Potency result is “inactive”. For `O=C1CCC[C@@H]2[C@H]3CCCN4CCC[C@@H](CN12)[C@@H]34`, the Potency result is “inactive”. In the case of `N#CCNC(=O)c1ccc(-c2ccnc(Nc3ccc(N4CCOCC4)cc3)n2)cc1`, the Potency entry was “inactive”. For the molecule `CC(=O)O[C@@]12CO[C@H]1C[C@H](O)[C@@]1(C)C(=O)[C@H](O)C3=C(C)[C@@H](O)C[C@@](O)([C@@H](OC(=O)c4ccccc4)[C@@H]21)C3(C)C`, the Potency entry was “inactive”. In the case of `CC(=Cc1csc(C)n1)[C@@H]1C[C@H]2O[C@@H]2CCC[C@H](C)[C@@H](O)[C@@H](C)C(=O)C(C)(C)[C@@H](O)CC(=O)O1`, the Potency result was “inactive”. Next, `CCCCCC[C@H]1C(=O)O[C@H](C)[C@H](NC(=O)c2cccc(NC=O)c2O)C(=O)O[C@@H](C)[C@@H]1OC(=O)CC(C)C`: 1.09 µM (active).

Regarding `CC(=O)Nc1sc2c(c1-c1nc3ccccc3s1)CNC2`, the Potency result was “inactive”.

`O=C1C=CC[C@@H]2[C@H]3CCCN4CCC[C@@H](CN12)[C@@H]34`: the Potency entry is “inactive”. Regarding `c1cc2ccc3cccc4ccc(c1)c2c34`, the Potency result was “inactive”. Take `CC[C@H]1C=CC=CC[C@@H](C)[C@H](O)[C@@](C)(O)C(=O)[C@@H](C)[C@H](O)[C@@H](C)C(=O)[C@@H](C)[C@H](O)[C@@H](C)C=CC(=O)O[C@@H]2[C@@H](C)[C@H](CC1)O[C@]1(CC[C@H](C)[C@H](C[C@@H](C)O)O1)[C@H]2C`: the Potency is 0.137 µM (active). Take `C[C@H]1CCCC=CC2C[C@H](O)C[C@@H]2[C@H](O)C=CC(=O)O1` (some centres undefined): the Potency was 0.0273 µM (active).
